# Measurements: PubChem BioAssay (EPA / NIEHS)
# Where “and” joins values, the source holds several entries; their conditions need not be identical. Identical values can stand only once. Records with an inconclusive call do not appear. Some compounds were tested as several samples or in several runs, with calls that do not always agree. Calls of active or inactive are those of the source. How the source made its calls: active means hit-call score of the fitted dose curve at least 0.9, where 1 is the maximum; inconclusive means response in the unintended direction; inactive means score below 0.9.
# Assays:
# [1] = LTEA_HepaRG_LDH_cytotoxicity: Cytotoxicity Assessment in the Life Technologies and Expression Analysis (LTEA) Assay (AID 2283563);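 on AC50: LDH activity released into spent culture medium as a marker of cell death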
# Procedure, shortened: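 Human HepaRG hepatic cells are treated with test chemicals for 48 h at up to 100 uM in 0.5% DMSO. Cytotoxicity is scored from medium LDH against the vehicle control.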
# [2] = TOX21_p53_BLA_p2_viability: Viability Assessment in the Tox21 HCT-116 p53 Agonism Beta-lactamase Assay, Phase 2 (AID 2283591);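 further: actives lower the ATP signal meaning cytotoxicity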
# Procedure, shortened: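 Cytotoxicity readout: CellTiter-Glo ATP luminescence, 30 min at room temperature, after the beta-lactamase read. Cells were HCT116 exposed 16 h at 37C to compounds pin-transferred at 217-fold dilution from DMSO stocks.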
# [3] = target: Cellular tumor antigen p53 (Homo sapiens) (UniProt P04637); experiment: TOX21_p53_BLA_p2_ratio: Tox21 HCT-116 p53 Agonism Beta-lactamase Assay, Ratio, Phase 2 (AID 2283592)
# Procedure, shortened: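 An inducible beta-lactamase reporter in HCT116 cells signals p53 pathway activation. After 16 h chemical exposure at 37C, cells load CCF4-AM substrate for 2 h at room temperature; activity is the cleaved/uncleaved emission ratio relative to DMSO.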
# [4] = TOX21_p53_BLA_p3_viability: Viability Assessment in the Tox21 HCT-116 p53 Agonism Beta-lactamase Assay, Phase 3 (AID 2283593);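 further: cells exposed to compound for 16 h before reading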
# Procedure, shortened: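 Cellular ATP was quantified by CellTiter-Glo luminescence, read after 30 min at room temperature. Beforehand, HCT116 cells (4000/well) received compound 5 h post-seeding, 217-fold diluted from DMSO, then incubated 16 h at 37C.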
# [5] = target: Cellular tumor antigen p53 (Homo sapiens) (UniProt P04637); experiment: TOX21_p53_BLA_p3_ratio: Tox21 HCT-116 p53 Agonism Beta-lactamase Assay, Ratio, Phase 3 (AID 2283596)
# Procedure, shortened: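 HCT116 p53-bla cells (4000/well) given compound in DMSO (217-fold dilution) after 5 h, incubated 16 h at 37C. CCF4-AM substrate 2 h at room temperature; 460/530 nm emission ratio, gain fitted against DMSO.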
# [6] = TOX21_p53_BLA_p4_viability: Viability Assessment in the Tox21 HCT-116 p53 Agonism Beta-lactamase Assay, Phase 4 (AID 2283597);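 further: hits lower the luminescence signal meaning cytotoxicity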
# Procedure, shortened: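 Compound exposure of HCT116 cells lasts 16 h at 37C, 5% CO2, with DMSO stocks diluted 217-fold. Cellular ATP is then quantified by CellTiter-Glo luminescence after 30 min at room temperature.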
# [7] = target: Cellular tumor antigen p53 (Homo sapiens) (UniProt P04637); experiment: TOX21_p53_BLA_p5_ratio: Tox21 HCT-116 p53 Agonism Beta-lactamase Assay, Ratio, Phase 5 (AID 2283599)
# Procedure, shortened: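 Beta-lactamase reporter ratio (blue 460 nm over green 530 nm, 405 nm excitation) after 2 h CCF4-AM loading, in HCT-116 cells exposed 16 h at 37 C to compounds pinned at 217-fold dilution. Increases relative to DMSO baseline scored.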
# [8] = TOX21_p53_BLA_p5_viability: Viability Assessment in the Tox21 HCT-116 p53 Agonism Beta-lactamase Assay, Phase 5 (AID 2283600)
# Procedure, shortened: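 Counter-readout for cytotoxicity: ATP-dependent luminescence from CellTiter-Glo, read in the beta-lactamase wells after 30 min at RT, following a 16 h compound exposure at 37C.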
# [9] = target: Cellular tumor antigen p53 (Homo sapiens) (UniProt P04637); experiment: TOX21_p53_BLA_p4_ratio: Tox21 HCT-116 p53 Agonism Beta-lactamase Assay, Ratio, Phase 4 (AID 2283601)
# Procedure, shortened: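 Signal is the blue/green (460nm/530nm) ratio of cleaved versus uncleaved CCF4-AM substrate, read after 2 h substrate loading. Cells were HCT116 carrying the p53-responsive beta-lactamase reporter, dosed 16 h at 37C, 5% CO2; CellTiter-Glo measured in parallel.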
# [10] = Tanguay_ZF_120hpf_MORT_legacy: (Legacy) Oregon State University Tanguay Lab 120 Hour Post-fertilization zebrafish Assay for Mortality (AID 2283633);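 on AC50: fitted as increase in binary mortality versus DMSO negative control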
# Procedure, shortened: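 Mortality endpoint from a multiplexed whole-embryo zebrafish screen. Dechorionated wild-type embryos received compound at 6 hpf and remained under static exposure at 28C until 120 hpf, with death noted as a present/absent call.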
# [11] = Tanguay_ZF_120hpf_YSE_legacy: (Legacy) Oregon State University Tanguay Lab 120 Hour Post-fertilization zebrafish Assay for Yolk Sac Edema (AID 2283634);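 on AC50: actives raise the incidence of yolk sac edema above the DMSO baseline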
# Procedure, shortened: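 Readout: presence or absence of yolk sac edema at 120 hpf, fitted upward against DMSO controls. Exposure ran statically from 6 hpf in dechorionated embryos kept at 28C.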
# [12] = Tanguay_ZF_120hpf_EYE_legacy: (Legacy) Oregon State University Tanguay Lab 120 Hour Post-fertilization zebrafish Assay for Eye Malformation (AID 2283636)
# Procedure, shortened: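 Read-out is binary presence or absence of eye malformation, scored by brightfield microscopy at 120 hpf. Single larvae were exposed from 6 hpf in embryo medium containing 0.64% DMSO, with DMSO as baseline.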
# [13] = Tanguay_ZF_120hpf_SNOU_legacy: (Legacy) Oregon State University Tanguay Lab 120 Hour Post-fertilization zebrafish Assay for Snout Malformation (AID 2283637)
# Procedure, shortened: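 Snout malformation read as a yes/no call on brightfield images of 120 hpf larvae (Tropical 5D strain). Static exposure began at 6 hpf on dechorionated embryos in 0.64% DMSO, with gain of signal analysed versus DMSO controls.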
# [14] = Tanguay_ZF_120hpf_JAW_legacy: (Legacy) Oregon State University Tanguay Lab 120 Hour Post-fertilization zebrafish Assay for Jaw Malformation (AID 2283638);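 on AC50: active means more embryos with jaw malformation than DMSO controls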
# Procedure, shortened: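 Static waterborne exposure of dechorionated wild-type (Tropical 5D) zebrafish from 6 to 120 hpf at 28C, 0.64% DMSO vehicle; 5uM trimethyltin chloride served as positive control. Jaw morphology recorded as binary at 120 hpf.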
# [15] = Tanguay_ZF_120hpf_OTIC_legacy: (Legacy) Oregon State University Tanguay Lab 120 Hour Post-fertilization zebrafish Assay for Otic Vesicle Malformation (AID 2283639)
# Procedure, shortened: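 Embryos from 5D wild-type adults exposed in plates; DMSO 0.64% v/v final. Sealed, light-protected, 28C, static to 120 hpf. Otic vesicle malformation recorded as binary endpoint; gain-of-signal fitted vs DMSO.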
# [16] = Tanguay_ZF_120hpf_PE_legacy: (Legacy) Oregon State University Tanguay Lab 120 Hour Post-fertilization zebrafish Assay for Pericardial Edema (AID 2283640);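 on AC50: potency for increased incidence of pericardial edema versus DMSO baseline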
# Procedure, shortened: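 Read-out is the presence or absence of pericardial edema at 120 hpf under brightfield, with gain of signal fitted against DMSO controls. Larvae (5D wild-type) were statically exposed at 28C with 0.64% final DMSO.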
# [17] = Tanguay_ZF_120hpf_SOMI_legacy: (Legacy) Oregon State University Tanguay Lab 120 Hour Post-fertilization zebrafish Assay for Somite Malformation (AID 2283647)
# Procedure, shortened: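 5D WT zebrafish; chorion removed 4 hpf; 1 embryo/well from 6 hpf; static exposure to 120 hpf, 28C, 0.64% DMSO final. Endpoint: somite malformation, binary, brightfield. Mortality excluded.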
# [18] = Tanguay_ZF_120hpf_AXIS_legacy: (Legacy) Oregon State University Tanguay Lab 120 Hour Post-fertilization zebrafish Assay for Body Axis Malformation (AID 2283635);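 on AC50: potency for an increased fraction of larvae scored with body axis malformation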
# Procedure, shortened: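 Static 6–120 hpf chemical exposure of dechorionated wild-type 5D zebrafish, one per well at 28C; morphology endpoint scored binary at 120 hpf relative to DMSO control.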
# [19] = Tanguay_ZF_120hpf_BRAI_legacy: (Legacy) Oregon State University Tanguay Lab 120 Hour Post-fertilization zebrafish Assay for Brain Malformation (AID 2283641)
# Procedure, shortened: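 Brain malformation in Tropical 5D zebrafish was recorded as a binary endpoint after static compound exposure from early development to 120 hpf at 28C. Activity was analysed against DMSO as negative control.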
# Sequence of Cellular tumor antigen p53 (Homo sapiens) (P04637 whole entry, looked up): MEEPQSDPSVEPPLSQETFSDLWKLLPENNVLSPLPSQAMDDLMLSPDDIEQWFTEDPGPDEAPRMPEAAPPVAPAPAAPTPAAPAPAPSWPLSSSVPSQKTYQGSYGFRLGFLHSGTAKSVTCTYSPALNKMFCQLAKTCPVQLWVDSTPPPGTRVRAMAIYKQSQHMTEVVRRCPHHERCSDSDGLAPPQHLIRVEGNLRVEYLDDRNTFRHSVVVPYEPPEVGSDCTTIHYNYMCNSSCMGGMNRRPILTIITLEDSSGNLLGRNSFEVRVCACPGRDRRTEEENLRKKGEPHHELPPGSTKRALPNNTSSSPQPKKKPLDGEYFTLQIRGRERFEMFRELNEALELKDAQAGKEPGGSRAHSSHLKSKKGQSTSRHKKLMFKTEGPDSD
smiles,measurement,setting,value
CC(C)(C)c1cc(/C=C2\SC(N)=NC2=O)cc(C(C)(C)C)c1O,AC50,[1],37.3 µM (active)
same,AC50,[2],77.9 µM (active)
same,AC50,[3],50.7 µM (active)
same,outcome,[4],inactive
same,outcome,[5],inactive
same,AC50,[6],84.4 µM (active)
same,AC50,[7],90.1 µM (active)
same,AC50,[8],76.4 µM (active)
same,AC50,[9],62.3 µM (active)
same,AC50,[10],25.5 µM (active)
same,outcome,[11],inactive
same,outcome,[12],inactive
same,outcome,[13],inactive
same,outcome,[14],inactive
same,outcome,[15],inactive
same,outcome,[16],inactive
same,outcome,[17],inactive
Cc1ccc(C(C)C)cc1,outcome,[1],inactive
same,outcome,[2],inactive
same,outcome,[3],inactive
same,outcome,[4],inactive
same,outcome,[5],inactive
same,outcome,[6],inactive
same,outcome,[8],inactive
same,outcome,[9],inactive
same,outcome,[10],inactive
same,outcome,[11],inactive
same,outcome,[18],inactive
same,outcome,[13],inactive
same,outcome,[14],inactive
same,outcome,[15],inactive
same,outcome,[17],inactive
CC[C@H](NC(=O)c1cc(F)ccc1NS(=O)(=O)c1cccc2cccnc12)c1ccccc1,outcome,[1],inactive
same,outcome,[2],inactive
same,outcome,[3],inactive
same,outcome,[4],inactive
same,outcome,[5],inactive
same,outcome,[6],inactive
same,outcome,[7],inactive
same,AC50,[9],67.2 µM (active)
same,outcome,[10],inactive
same,outcome,[18],inactive
same,outcome,[13],inactive
same,outcome,[14],inactive
same,outcome,[15],inactive
same,outcome,[16],inactive
c1ccc2n[nH]nc2c1,outcome,[1],inactive
same,outcome,[2],inactive
same,outcome,[3],inactive
same,outcome,[4],inactive
same,outcome,[5],inactive
same,outcome,[6],inactive
same,outcome,[7],inactive
same,outcome,[8],inactive
same,outcome,[9],inactive
same,outcome,[10],inactive
same,outcome,[11],inactive
same,outcome,[18],inactive
same,outcome,[12],inactive
same,outcome,[13],inactive
same,outcome,[14],inactive
same,outcome,[15],inactive
same,outcome,[16],inactive
same,outcome,[19],inactive
same,outcome,[17],inactive
NC(=O)c1nc(-c2cccc(-c3cc(F)ccc3OCC(F)(F)C(F)(F)F)c2)n[nH]1,AC50,[1],76.1 µM (active)
same,AC50,[2],65.9 µM (active)
same,AC50,[3],79.6 µM (active)
same,AC50,[4],74 µM (active)
same,AC50,[5],87.4 µM (active)
same,AC50,[6],70.5 µM (active)
same,AC50,[7],86.6 µM (active)
same,AC50,[8],72.7 µM (active)
same,AC50,[9],86.3 µM (active)
same,outcome,[10],inactive
same,AC50,[11],26.8 µM (active)
same,AC50,[18],25.9 µM (active)
same,AC50,[12],9.38 µM (active)
same,AC50,[13],25.8 µM (active)
same,AC50,[14],28.7 µM (active)
same,AC50,[15],27.8 µM (active)
same,AC50,[16],28.1 µM (active)
same,AC50,[17],25.8 µM (active)
CCN(CC)C(=O)c1cc(S(=O)(=O)Cc2ccccc2)c(N2CCC(c3ccccc3)CC2)cc1N(CC)CCN(C)C,AC50,[1],31.1 µM (active)
same,AC50,[2],29.4 µM (active) and 33.5 µM (active)
same,outcome,[3],inactive
same,AC50,[4],30.3 µM (active)
same,outcome,[4],inactive
same,outcome,[5],inactive
same,AC50,[6],17.9 µM (active) and 25.1 µM (active)
same,AC50,[8],40.1 µM (active)
same,AC50,[9],32.6 µM (active) and 42.6 µM (active)
same,AC50,[10],11.7 µM (active)
same,outcome,[11],inactive
same,AC50,[18],18.2 µM (active)
same,outcome,[12],inactive
same,AC50,[13],18 µM (active)
same,outcome,[14],inactive
same,outcome,[15],inactive
same,outcome,[17],inactive
